Results filed as inconclusive are left out. A structure can be active in one record and inactive in another. Calls of active or inactive are those of the source. The call rests on the fitted dose curve; in most records, active means well fitted inhibition curve with a large enough effect; inconclusive means small, poorly fitted or top-dose-only effect; inactive means flat fitted curve, though single readings scatter.
Tests used:
Assay in all cases: qHTS profiling for inhibitors of Plasmodium falciparum proliferation (AID 504749); further: nearly all actives have a fitted effect of over 60% in size
Conditions in all cases: P. falciparum in erythrocytes, SYBR Green DNA, 72 h; series mostly up to 28.7 µM
AA1029 = tested on: AA1029
Outline: (§1)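 In a 72 h erythrocytic culture (37 C, humidified, 5% CO2) at 2.5% hematocrit and 0.3% starting parasitemia, compounds were tested; SYBR Green I in detergent lysis buffer stained parasite DNA overnight.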

AS120 = tested on: AS120
Outline: as §1

ATS189 = tested on: ATS189
Outline: as §1

ATS95 = tested on: ATS95
Outline: as §1

C2A = tested on: C2A
Outline: as §1

CP185 = tested on: CP185
Outline: as §1

CP191 = tested on: CP191
Outline: as §1

CP192 = tested on: CP192
Outline: as §1

CP194 = tested on: CP194
Outline: as §1

CP201 = tested on: CP201
Outline: as §1

Measured: Potency
Potency means the concentration at half of the fitted maximal effect.

O=C1CCCCC1CN1CCCCC1 (centres undefined)
inactive: AA1029 | AS120 | ATS189 | ATS95 | C2A | CP185 | CP191 | CP192 | CP194 | CP201

CCN(CC)C(=O)/C(Cl)=C(\C)OP(=O)(OC)OC
inactive: AA1029 | AS120 | ATS189 | ATS95 | C2A | CP185 | CP191

[N-]=[N+]=CC(=O)OCC(N)C(=O)O (centres undefined)
inactive: AA1029 | AS120 | ATS189 | ATS95 | C2A | CP185 | CP191 | CP192 | CP194 | CP201

O=C/C=C/c1ccccc1
inactive: AA1029 | AS120 | ATS189 | ATS95 | C2A | CP185 | CP191 | CP192 | CP194 | CP201

CNC(C)C(O)c1ccc(O)cc1 (centres undefined)
inactive: AA1029 | AS120 | ATS189 | ATS95 | C2A | CP185 | CP191 | CP192 | CP194 | CP201

O=P(O)(O)C(Cl)(Cl)P(=O)(O)O
inactive: AA1029 | AS120 | ATS189 | ATS95 | C2A | CP185 | CP191 | CP192 | CP194 | CP201

c1cc2c(c(NC3=NCCN3)c1)CCCC2
inactive: AA1029 | AS120 | ATS189 | ATS95 | C2A | CP185 | CP191

CC(=O)O[C@H]1CC[C@H]2[C@@H]3CCC4=CC(=O)CCC4=C3C=C[C@]12C
inactive: AA1029 | AS120 | ATS189 | ATS95 | C2A | CP185 | CP191 | CP192 | CP194 | CP201

COCC(C)N(C(=O)CCl)c1c(C)csc1C (centres undefined)
inactive: AA1029 | AS120 | ATS189 | ATS95 | C2A | CP185 | CP191 | CP192 | CP194 | CP201

CC(C)Nc1ccc(Nc2ccccc2)cc1
active: AA1029 7.08 µM | AS120 11.2 µM | ATS189 5.62 µM | ATS95 7.94 µM | C2A 8.91 µM | CP185 8.91 µM | CP191 4.47 µM | CP192 5.36 µM | CP194 3.38 µM | CP201 4.78 µM

O=c1[nH]c(=O)n(Cl)c(=O)n1Cl
inactive: AA1029 | AS120 | ATS189 | ATS95 | C2A | CP185 | CP191 | CP192 | CP194 | CP201

O=[N+]([O-])c1cc(I)c(O)c(I)c1
inactive: AA1029 | AS120 | ATS189 | ATS95 | C2A | CP185 | CP191 | CP192 | CP194 | CP201

O=[N+]([O-])C(Br)(CO)CO
inactive: AA1029 | AS120 | ATS189 | ATS95 | C2A | CP185 | CP191 | CP192 | CP194 | CP201

O=C1CN(O)C(c2ccccc2)=c2cc(Cl)ccc2=N1
inactive: AA1029 | AS120 | ATS189 | ATS95 | C2A | CP185 | CP191 | CP192 | CP194 | CP201

ClCC1CO1 (centres undefined)
inactive: AA1029 | AS120 | ATS189 | ATS95 | C2A | CP185 | CP191 | CP192 | CP194 | CP201

N#CN
inactive: AA1029 | AS120 | ATS189 | ATS95 | C2A | CP185 | CP191 | CP192 | CP194 | CP201

CCC1C(C)=NN=C(c2ccc(OC)c(OC)c2)c2cc(OC)c(OC)cc21 (centres undefined)
inactive: AA1029 | AS120 | ATS189 | ATS95 | C2A | CP185 | CP191 | CP192 | CP194 | CP201

O=c1[nH]cc(N(CCCl)CCCl)c(=O)[nH]1
inactive: AA1029 | AS120 | ATS189 | ATS95 | C2A | CP185 | CP191 | CP192 | CP194 | CP201

C[N+]1(C)CCCCC1COC(=O)C(O)(c1ccccc1)c1ccccc1 (centres undefined)
inactive: AA1029 | AS120 | ATS189 | ATS95 | C2A | CP185 | CP191 | CP192 | CP194 | CP201

COC1=CC=C2[C@H]3Cc4ccc(OC)c5c4[C@@]2(CCN3C)[C@H]1O5
inactive: AA1029 | AS120 | ATS189 | ATS95 | C2A | CP185 | CP191 | CP192 | CP194 | CP201

C[N+]1(C)C2CCC1CC(OC(=O)c1c[nH]c3ccccc13)C2 (centres undefined)
inactive: AA1029 | AS120 | ATS189 | ATS95 | C2A | CP185 | CP191 | CP192 | CP194 | CP201

[O]=[Cd]
inactive: AA1029 | AS120 | ATS189 | ATS95 | C2A | CP185 | CP191 | CP192 | CP194 | CP201

Clc1ccc(Cl)cc1
inactive: AA1029 | AS120 | ATS189 | ATS95 | C2A | CP185 | CP191 | CP192 | CP194 | CP201

COc1ccc2c(c1OC)C(=O)OC2C1c2cc3c(cc2CCN1C)OCO3 (centres undefined)
inactive: AA1029 | AS120 | ATS189 | ATS95 | C2A | CP185 | CP191

Cn1sc(Cl)cc1=O
inactive: AA1029 | AS120 | ATS189 | ATS95 | C2A | CP185 | CP191 | CP192 | CP194 | CP201

C=CCC1(C(C)CCC)C(=O)N=C(S)NC1=O (centres undefined)
inactive: AA1029 | AS120 | ATS189 | ATS95 | C2A | CP185 | CP191

O=C(CS(=O)C(c1ccccc1)c1ccccc1)NO (centres undefined)
inactive: AA1029 | AS120 | ATS189 | ATS95 | C2A | CP185 | CP191 | CP192 | CP194 | CP201

O[C@H]1[C@H]2[C@H](O)CCCN2C[C@H]1O
inactive: AA1029 | AS120 | ATS189 | ATS95 | C2A | CP185 | CP191 | CP192 | CP194 | CP201

Clc1ccccc1Cl
inactive: AA1029 | AS120 | ATS189 | ATS95 | C2A | CP185 | CP191 | CP192 | CP194 | CP201

CCCN1CCCC2Cc3[nH]ncc3CC21 (centres undefined)
inactive: AA1029 | AS120 | ATS189 | ATS95 | C2A | CP185 | CP191

S=C=S
inactive: AA1029 | AS120 | ATS189 | ATS95 | C2A | CP185 | CP191 | CP192 | CP194 | CP201

CC(C)(C)c1cc(O)ccc1O
8.91 µM (active) and inactive: AA1029
11.2 µM (active) and inactive: CP185
16.9 µM (active) and inactive: CP194
active: AS120 8.91 µM | ATS189 10 µM | ATS95 7.94 µM | C2A 4.47 µM | CP191 11.2 µM
inactive: CP192 | CP201

Oc1cccc[c]1[Hg][Cl]
active: AA1029 11.2 µM | AS120 7.94 µM | ATS189 12.6 µM | ATS95 10 µM | C2A 12.6 µM | CP185 7.94 µM | CP191 10 µM | CP192 15.1 µM

C=CCN=C=S
inactive: AA1029 | AS120 | ATS189 | ATS95 | C2A | CP185 | CP191

C=CCN1CC[C@]23c4c5ccc(O)c4O[C@H]2[C@@H](O)C=C[C@H]3[C@H]1C5
inactive: AA1029 | AS120 | ATS189 | ATS95 | C2A | CP185 | CP191 | CP192 | CP194 | CP201

O=C(OCCN1CCCCC1)C(O)(c1ccccc1)c1ccccc1
inactive: AA1029 | AS120 | ATS189 | ATS95 | C2A | CP185 | CP191 | CP192 | CP194 | CP201

O=C1CC[C@@]2(O)C3Cc4ccc(O)c5c4C2(CCN3CC2CC2)[C@H]1O5 (some centres undefined)
inactive: AA1029 | AS120 | ATS189 | ATS95 | C2A | CP185 | CP191 | CP192 | CP194 | CP201

C/C(=C\c1csc(C)n1)[C@@H]1C[C@@H]2O[C@]2(C)CCC[C@H](C)[C@H](O)[C@@H](C)C(=O)C(C)(C)[C@@H](O)CC(=O)O1
active: AA1029 0.0045 µM | AS120 0.0025 µM | ATS189 0.0071 µM | ATS95 0.0035 µM | C2A 0.0045 µM | CP185 0.002 µM | CP191 0.0028 µM | CP192 0.003 µM | CP194 0.0038 µM

COc1ccc(OC)c(C(O)C(C)N)c1 (centres undefined)
inactive: AA1029 | AS120 | ATS189 | ATS95 | C2A | CP185 | CP191 | CP192 | CP194 | CP201

CCCCCl
inactive: AA1029 | AS120 | ATS189 | ATS95 | C2A | CP185 | CP191 | CP192 | CP194 | CP201

N#CC1(N2CCCCC2)CCCCC1
inactive: AA1029 | AS120 | ATS189 | ATS95 | C2A | CP185 | CP191 | CP192 | CP194 | CP201

CC(C)CCON=O
inactive: AA1029 | AS120 | ATS189 | ATS95 | C2A | CP185 | CP191 | CP192 | CP194 | CP201

c1ccc2cc(CC3=NCCN3)ccc2c1
inactive: AA1029 | AS120 | ATS189 | ATS95 | C2A | CP185 | CP191 | CP192 | CP194 | CP201

C[CH2][Hg][S]c1ccccc1C(=O)O
active: AA1029 3.16 µM | AS120 3.16 µM | ATS189 3.55 µM | ATS95 2 µM | C2A 3.98 µM | CP185 2 µM | CP191 3.55 µM | CP192 4.78 µM | CP194 3.01 µM | CP201 4.26 µM

CNC(=O)OCC[N+](C)(C)C
inactive: AA1029 | AS120 | ATS189 | ATS95 | C2A | CP185 | CP191 | CP192 | CP194 | CP201

C#CC(C)(O)CC (centres undefined)
inactive: AA1029 | AS120 | ATS189 | ATS95 | C2A | CP185 | CP191 | CP192 | CP194 | CP201

ClC=C(Cl)Cl
inactive: AA1029 | AS120 | ATS189 | ATS95 | C2A | CP185 | CP191 | CP192 | CP194 | CP201

FC(F)OC(F)(F)C(F)Cl (centres undefined)
inactive: AA1029 | AS120 | ATS189 | ATS95 | C2A | CP185 | CP191 | CP192 | CP194 | CP201

From PubChem BioAssay (NCATS)
